Laboratory results reported in PubChem BioAssay (NCATS).
Results filed as inconclusive are left out. The source made the active and inactive calls. The call rests on the fitted dose curve; in most records, active means well fitted inhibition curve with a large enough effect; inconclusive means small, poorly fitted or top-dose-only effect; inactive means flat fitted curve, though single readings scatter.

The compounds below were run on HB3 (assay: qHTS profiling for inhibitors of Plasmodium falciparum proliferation (AID 504749; further: nearly all actives have a fitted effect of over 60% in size;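 on activity, negative = inhibition: 0% = DMSO vehicle and full inhibition = artemisinin control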)). Conditions: P. falciparum in erythrocytes, SYBR Green DNA, 72 h; series mostly up to 28.7 µM; activity, negative = inhibition: at the top concentration.
In short: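 SYBR Green fluorescence (ex 485 nm, em 535 nm) reports parasite DNA after 72 h compound exposure of infected red cells at 0.3% parasitemia, 2.5% hematocrit; signal normalized to 0.29 uM artemisinin and vehicle wells.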
Potency means the concentration at half of the fitted maximal effect.

Row | SMILES | activity, negative = inhibition | Potency
1 | CC1(C)OC[C@@H]2O[C@@]3(C(=O)O)OC(C)(C)O[C@@H]3[C@@H]2O1 | 8.35% (inactive) | 
2 | Cc1ccccc1N1C(=O)c2cc(N)ccc2N/C1=C\F | -11.7% (inactive) | 
3 | CCC(C(=O)O)C1OC(C(C)C(O)C(C)C(=O)C(CC)C2OC3(C=CC(O)C4(CCC(C)(C5CCC(O)(CC)C(C)O5)O4)O3)C(C)CC2C)C(C)CC1C (stereo not drawn) |  | 79.4 nM (active)
4 | O=C1C(I)=CC(=C(c2cc(I)c(O)c(I)c2)c2ccccc2C(=O)O)C=C1I | 0.624% (inactive) | 
5 | NC(=O)NC(CCC(=O)O)C(=O)O (stereo not drawn) | 1.67% (inactive) | 
6 | COC1CC2CCC(C)[C@](O)(O2)C(=O)C(=O)N2CCCCC2C(=O)OC(C(C)CC2CCC(O)C(OC)C2)CC(=O)C(C)/C=C(/C)C(O)C(OC)C(=O)C(C)CC(C)C=CC=C/C=C\1C (stereo partly drawn) |  | 2510 nM (active)
7 | CC(=O)OCC(=O)[C@@]1(O)CCC2C3C[C@H](C)C4=CC(=O)C=CC4(C)C3C(O)CC21C (stereo partly drawn) | -0.309% (inactive) | 
8 | CN[C@H](C)CCC=C(C)C |  | 199 nM (active)
9 | CC1(C)C2CC[C@]1(C)[C@@H](O)C2 | -7.15% (inactive) | 
10 | OCC1O[C@H](Oc2ccc(O)cc2)C(O)C(O)C1O (stereo partly drawn) | 12.5% (inactive) | 
11 | Nc1nc(F)nc2c1ncn2[C@@H]1O[C@H](CO)[C@@H](O)[C@H]1O | -2.22% (inactive) | 
12 | CC1OC(OC2CCC3(C)C(CCC4C3CC(O)C3(C)C(C5=CC(=O)OC5)CCC43O)C2)CC(O)C1OC1CC(O)C(OC2CC(O)C(OC3OC(CO)C(O)C(O)C3O)C(C)O2)C(C)O1 (stereo not drawn) | -28.5% (inactive) | 
13 | CC1OC(OCC2OC(Oc3c(-c4ccc(OCCO)c(OCCO)c4)oc4cc(OCCO)cc(O)c4c3=O)C(O)C(O)C2O)[C@@H](O)C(O)C1O (stereo partly drawn) | 7.18% (inactive) | 
